SMILES strings stand for the structures. This is part of a sample that, as a whole, favours compounds with a hit. Of some 79,000 tested, about 15% had one in any assay. A number with no mark means an inactive call. The source made the active and inactive calls. No stated cut-off is given here; in the data, active means growth inhibition above about 70%; inactive means the rest.

The nature of assay [1]: NCI Yeast Anticancer Drug Screen. Data for the rad50 strain (AID 155).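 Further: 0% = growth of vehicle-only cultures of the same strain.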 Conditions: S. cerevisiae rad50 strain growth inhibition; at 50.0 µM; stronger effect = higher value. Summed up: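 A DNA repair-deficient yeast mutant serves as the test organism; compound-induced growth inhibition is calculated against vehicle-treated cells.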
A short description of assay [2]: NCI Yeast Anticancer Drug Screen. Data for the mec2-1 strain (AID 157). Conditions: S. cerevisiae mec2-1 strain, at 50.0 µM, stronger effect = higher value. Summed up:
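Compounds were applied to mec2-1 yeast cells. Their growth was then compared with that of vehicle-treated cultures to give growth inhibition.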

Assay [3] can be described thus: NCI Yeast Anticancer Drug Screen. Data for the sgs1 mgt1 strain (AID 161).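 Further: 0% = growth of cultures given vehicle only.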 Conditions: S. cerevisiae sgs1 mgt1 strain, at 50.0 µM, stronger effect = higher value. Summed up: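 Compounds are added to genetically altered yeast, and growth is compared with cultures given vehicle alone to give percent inhibition.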
Assay [4] in a line: NCI Yeast Anticancer Drug Screen. Data for the cln2 rad14 strain (AID 165).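 Further: 0% = growth equal to vehicle treated cultures.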 Conditions: S. cerevisiae cln2 rad14 strain, at 50.0 µM, stronger effect = higher value. Summed up:
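Strain: cln2 rad14 yeast, altered in cell cycle control and DNA damage repair. Read-out: growth inhibition vs vehicle.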

Assay [5] in a line: NCI Yeast Anticancer Drug Screen. Data for the bub3 strain (AID 167). Conditions: S. cerevisiae bub3 mutant strain, at 50.0 µM, stronger effect = higher value. Summed up: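 Inhibition values come from growth of compound-treated mutant yeast normalised to vehicle-treated controls.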
Assay [6] in a line: NCI Yeast Anticancer Drug Screen. Data for the mlh1 rad18 strain (AID 175). To be noted: S. cerevisiae mlh1 rad18 strain growth inhibition; at 50.0 µM; stronger effect = higher value. Summed up:
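A repair-deficient yeast strain is exposed to test compound, and growth is scored relative to vehicle-treated controls.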

`CCCCCCCCCCC(=O)CCCCCCCCCC`: the growth inhibition in assay [1] is 7.15%; in assay [2] it was -12.2%; in assay [3], 8.1%; in assay [4], 16.8%; in assay [5] it was 7.6%.
For `c1ccc(-c2ccc3ccccc3c2)cc1`, in that order: 7.35%, -6.65%, -3.3%, -2.65% and -0.8%.
For `CCOc1ccccc1NC(=O)CCl`, the growth inhibition in assay [1] is 16.4%; in assay [2], 3.2%; in assay [3], 8.6%; in assay [4], -5.2%; in assay [5], 18.9%; in assay [6], 39.9%.
Regarding `COc1ccc2c(ccc[n+]2C)c1`, the growth inhibition is 19.6% in assay [1]; 30.9% in assay [2]; 3.65% in assay [3]; 19.2% in assay [4]; -15.7% in assay [5].
Taken in the same sequence, the figures for `CC1CC(C)S(=O)(=O)C1` (stereo not drawn) were -35%, -30.9%, -39%, -14.9% and -39.8%.
As to `O=C(c1ccccc1)c1ccc(-c2ccc(O)cc2)cc1`, the growth inhibition in assay [1] is 37.7%; in assay [2] it was 23.5%; in assay [3], 24.9%; in assay [4], -44.3%; in assay [5], 57.1%.
Consider `Cn1/c(=N\N=C\c2ccccc2OCCO)sc2ccccc21`, for which the growth inhibition in assay [1] was -2.7%; in assay [2] it was 17.9%; in assay [3] it was 18.8%; in assay [4], 9.7%; in assay [5], 26.4%; in assay [6], 4.3%.
For the compound `CC1CCC(C)(C)c2ccccc21` (stereo not drawn), the growth inhibition in assay [1] was 2.65%; in assay [2], -7.25%; in assay [3] it was -2.5%; in assay [4], -2.5%; in assay [5] it was -7.75%.
Turning to `C=COC(=O)CCOCC(CC)CCCC` (stereo not drawn), the growth inhibition in assay [1] was -6.1%; in assay [2], -15.1%; in assay [3], 8.95%; in assay [4], -6.2%; in assay [5], -4.55%.
`NC(CSSCC(N)C(=O)O)C(=O)O` (stereo not drawn): the growth inhibition in assay [1] was -11.6%; in assay [2], -20%; in assay [3], 1.35%; in assay [4] it was 4%; in assay [5], -20.9%; in assay [6], -2.05%.
For `O=S(=O)(O)c1ccc(O)c(C2CCCCC2)c1`, the growth inhibition is -7.1% in assay [1]; -8.4% in assay [2]; -21.1% in assay [3]; -23.2% in assay [4]; -12.2% in assay [5].
Turning to `CC(C)N(CCCC#N)C(C)C`, the growth inhibition is 9.9% in assay [1]; -11.6% in assay [2]; -5.25% in assay [3]; 10.4% in assay [4]; -17.2% in assay [5].
For `NC(=O)OCCO`, in that order: 19.2%, 6.45%, 10.9%, 9.65% and -2.35%.
As for `C#CC(O)c1ccccc1` (stereo not drawn), the growth inhibition is -2.4% in assay [1]; -15.3% in assay [2]; 13.1% in assay [3]; -11.6% in assay [4]; 0.9% in assay [5].
Consider `CC1(c2ccccc2)CO1` (stereo not drawn), for which the growth inhibition in assay [1] was -2.8%; in assay [2] it was -21.4%; in assay [3], -7.85%; in assay [4] it was -11.1%; in assay [5] it was -14.9%; in assay [6], 4.3%.
On to `Cn1c2ccccc2c2nnc(NCCCCO)nc21`, for which the growth inhibition is 10.4% in assay [1]; 18.3% in assay [2]; 19.1% in assay [3]; 24.8% in assay [4]; 19.6% in assay [5].
Take `C=C(c1ccc(N(C)C)cc1)c1ccc(N(C)C)cc1`: the growth inhibition was -0.95% in assay [1]; -2.55% in assay [2]; -3.05% in assay [3]; -40.4% in assay [4]; 9.5% in assay [5].
In the case of `Clc1ccc(/C=C/c2ccccn2)cc1`, the growth inhibition is 21.1% in assay [1]; 2.05% in assay [2]; 9.3% in assay [3]; -16.2% in assay [4]; 7.5% in assay [5].
Taken in the same sequence, the figures for `c1ccc2[nH]c(Cc3nc4ccccc4[nH]3)nc2c1` were 48%, -14.4%, 50.4%, 7.65% and 35%.
Turning to `Cc1cccc(C)c1NC(=S)/N=C\c1c(O)[nH]c(=O)[nH]c1=O`, the growth inhibition in assay [1] was -67%; in assay [2], -27.2%; in assay [3], -32.3%; in assay [4] it was -24.3%; in assay [5] it was -46.1%.
Taken in the same sequence, the figures for `O=C(OC1CCCC1)c1ccccc1Cl` were 23.9%, 8.75%, 3.75%, -21.7% and -2.3%.
`CC(=O)c1cccc(O)c1`: the growth inhibition in assay [1] was 5.8%; in assay [2] it was -8.85%; in assay [3] it was 6.65%; in assay [4], 1.1%; in assay [5], -5.1%.
Consider `ClCC(Cl)C1CCC(Cl)C(Cl)C1` (stereo not drawn), for which the growth inhibition in assay [1] was 10.5%; in assay [2], 6.1%; in assay [3], -7.85%; in assay [4] it was -3.9%; in assay [5], 8.65%.
Regarding `Cn1c(=O)[nH]c2ccccc2c1=O`, the growth inhibition in assay [1] was -1%; in assay [2] it was 4.5%; in assay [3] it was -2.1%; in assay [4] it was 0.7%; in assay [5], 6.85%.
For `CC(=O)Nc1ccc(/C=C2\SC(=S)N(/C=C(\C(C)=O)C(N)=O)C2=O)cc1`, the growth inhibition in assay [1] was -52%; in assay [2] it was -7.4%; in assay [3] it was -37.6%; in assay [4], -0.8%; in assay [5] it was -5%.
Take `OCCc1ccc(Cl)cc1`: the growth inhibition in assay [1] was 10.8%; in assay [2], 8.15%; in assay [3], 9.7%; in assay [4], 15.3%; in assay [5] it was -1.3%.
Consider `CCN(C(=O)Nc1ccccc1Cl)c1ccccc1`, for which the growth inhibition in assay [1] was 8.75%; in assay [2], 13.1%; in assay [3] it was 8.8%; in assay [4], 2.95%; in assay [5] it was 7.8%.
With `Ic1cccs1`, the growth inhibition in assay [1] is 34.9%; in assay [2], -3.05%; in assay [3], 6.65%; in assay [4], -6.75%; in assay [5], -4.3%.
`CCCNS(=O)(=O)c1ccc(Cl)cc1`: the growth inhibition was 20.1% in assay [1]; -2.9% in assay [2]; -0.45% in assay [3]; 1.55% in assay [4]; -4.75% in assay [5]; -3.7% in assay [6].
With `Cc1cc(C)cc(OCC(=O)O)c1`, the growth inhibition in assay [1] is 16.6%; in assay [2], 10.2%; in assay [3] it was -10.6%; in assay [4] it was -41%; in assay [5], -4.45%.
On to `COC(=O)C1(CC(C)=O)NC(=S)NC(=O)C1C#N` (stereo not drawn), for which the growth inhibition in assay [1] was -21.4%; in assay [2], -26.9%; in assay [3], -36.3%; in assay [4] it was -38.2%; in assay [5] it was -30.1%; in assay [6], -15.3%.
Take `NC(=O)c1cc2c3ccccc3ccn2c1-c1ccccc1`: the growth inhibition in assay [1] was 35.8%; in assay [2] it was 27.2%; in assay [3], 46.7%; in assay [4] it was 62.6%; in assay [5], 64%.
For `N#C/C(=C\c1ccc2c(c1)OCO2)c1ccccc1`, in that order: 10.4%, -0.7%, 3.15%, 10.2% and 1.95%.
As for `CCOS(=O)(=O)c1ccc([N+](=O)[O-])cc1`, the growth inhibition in assay [1] was 7.35%; in assay [2] it was 5.95%; in assay [3], 4.5%; in assay [4], 5.15%; in assay [5], 5.2%.
As to `CCNC(=O)Oc1ccc[nH]c1=O`, the growth inhibition in assay [1] was -7.65%; in assay [2] it was -10.8%; in assay [3], -1.1%; in assay [4] it was -15.9%; in assay [5], -2.2%; in assay [6], -47.8%.
For the compound `COC(=O)c1ccc([N+](=O)[O-])c(C)c1`, the growth inhibition is -33.2% in assay [1]; -30.9% in assay [2]; -50.2% in assay [3]; -9.9% in assay [4]; -25.1% in assay [5].
For `Cc1c(Cl)cccc1N=C=S`, in that order: -9.85%, -24%, 15.4%, 11.5% and -0.95%.
Consider `O=S(=O)(O)C(C(I)I)S(=O)(=O)O`, for which the growth inhibition is -0.15% in assay [1]; -19.8% in assay [2]; -3.35% in assay [3]; -34.5% in assay [4]; -6.85% in assay [5]; -7.6% in assay [6].
As to `CN1CCCN(C(c2ccccc2)c2ccc(Cl)cc2)CC1` (stereo not drawn), the growth inhibition in assay [1] is 3.9%; in assay [2] it was -16.9%; in assay [3], 1.95%; in assay [4], 19.9%; in assay [5], 27.6%; in assay [6], 10.5%.
Turning to `Cc1ccc2[nH]c3ccccc3c2c1`, the growth inhibition in assay [1] was 26.1%; in assay [2], 14.6%; in assay [3] it was 22.9%; in assay [4] it was -14.8%; in assay [5] it was 15%; in assay [6], 31.1%.
For the compound `CC(C)(N)CO[C@H]1C[C@H]2CC[C@@]1(C)C2(C)C`, the growth inhibition in assay [1] was 11.8%; in assay [2], -5.7%; in assay [3], 2.4%; in assay [4], -26.4%; in assay [5], 10.2%; in assay [6] it was -6.15%.
For `Oc1cccnc1CN1CCCC1`, the growth inhibition in assay [1] was 1.15%; in assay [2], -12.8%; in assay [3], 2.3%; in assay [4], 1.7%; in assay [5] it was -5.8%; in assay [6], 18.4%.
Regarding `CCOC(OCC)C(=O)c1ccccc1`, the growth inhibition in assay [1] is -0.5%; in assay [2] it was -19.9%; in assay [3], -4.1%; in assay [4] it was 9.2%; in assay [5], 6.25%; in assay [6], 25.1%.
With `S=CN1CCCCC1`, the growth inhibition was -25.1% in assay [1]; -16.2% in assay [2]; -7.8% in assay [3]; -2.4% in assay [4]; -23.8% in assay [5]; -8.75% in assay [6].
For the compound `CCOC(=O)c1cc(C)[nH]c(=O)c1C#N`, the growth inhibition in assay [1] was -12.2%; in assay [2], -3.1%; in assay [3], -5.1%; in assay [4], -5.1%; in assay [5], 4.55%; in assay [6], 2.65%.
On to `BrCc1cccc(C[P+](c2ccccc2)(c2ccccc2)c2ccccc2)c1`, for which the growth inhibition in assay [1] was 66%; in assay [2] it was 41.9%; in assay [3], 36.2%; in assay [4] it was 28.2%; in assay [5], 38.5%; in assay [6] it was 41%.
Take `CCOc1ccncc1[N+](=O)[O-]`: the growth inhibition in assay [1] is 5.5%; in assay [2], 13.1%; in assay [3], 3.25%; in assay [4], -7%; in assay [5], 10.1%; in assay [6], 5%.
For `c1ccc(Oc2c3ccccc3nc3ccccc23)cc1`, the growth inhibition in assay [1] was 2.75%; in assay [2], -18.4%; in assay [3], -13.2%; in assay [4], 4.25%; in assay [5], -5.7%; in assay [6], 87.9% (active).

Values taken from PubChem BioAssay (NCI).
